# Measured values: PubChem BioAssay
# Activity calls are given as the source filed them.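 Rule for the calls, unless noted: active = inhibition at or above 50% at 10 µM; inactive = inhibition below 50%.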
# Columns and labels:
# [1] = inhibitors of TNFa-induced NFkB p65 translocation, primary screen, imaging, HUVEC, MLSMR starter and 10KST1 sets (AID 438;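 active = inhibition above 20% together with a positive visual image hit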;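 note: compound added about 3h40 before a 20 min TNFalpha stimulation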;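 for inhibition: signal is the nuclear over cytoplasmic p65 intensity ratio per well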); details: HUVEC TNFa-induced p65 nuclear translocation; cell count: measured here: nuclei count (cytotoxicity indicator), at 2.08 µM; inhibition: at 2 µM, stronger effect = higher value, 0% TNFa-plus-vehicle, 100% no-TNFa wells
# [2] = reduction of polyQ htt aggregates in cells – imaging, exon1htt(103Q)mCFP cells, high-content imaging, primary screen (AID 483;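 active = visual image review flags a hit and inhibition of aggregation exceeds 20%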;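 note: compound exposure lasted 3 days before fixation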;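 for nuclei count: percent of the per-plate median nuclei count of sample wells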); details: exon1htt(103Q)mCFP cell line, aggregate imaging, at 2 µM; inhibition of aggregation: stronger effect = higher value; nuclei count: measured here: cell count, toxicity
# [3] = endothelial E-selectin expression blockers – imaging, HUVEC, immunofluorescence, MLSMR starter and 10KST1 sets, primary screen (AID 487;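 active = visually confirmed hit in the image check and inhibition above 20%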;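 for inhibition: signal is fraction of cell area covered by stained E-selectin grains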;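 for nuclei count: 100% = median nuclei count of all wells on the same plate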); details: HUVEC TNFalpha-induced E-selectin immunofluorescence imaging, at 2 µM; inhibition: stronger effect = higher value; nuclei count: measured here: cell number, toxicity
# [4] = target: Voltage-gated potassium channel subunit beta-2 (Rattus norvegicus) (UniProt P62483); test: inhibitors of rat Kvbeta2 reductase activity – biochemical, NADPH fluorescence, primary screen (AID 622;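 active = fluorescence slope higher than the sample average by over 3 SD, cut at about -0.22 in these data, passing the limit was not always enough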;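 note: slope of raw intensity against log time taken from 70 to 1610 s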); details: recombinant KvBeta, 4-cyanobenzaldehyde reduction, at 10 µM, stronger effect = higher value
# [5] = target: Voltage-gated potassium channel subunit beta-2 (Rattus norvegicus) (UniProt P62483); test: enhancers of rat Kvbeta2 NADPH turnover – biochemical, NADPH fluorescence, primary screen (AID 623;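 active = NADPH fluorescence slope more negative than the mean of all samples by about 3 SD, 99.7% confidence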;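 note: fluorescence intensity change per second fitted from 20 to 320 s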); details: Recombinant KvBeta, NADPH fluorescence decrease slope, 10 min; at 10 µM; stronger effect = lower value
# [6] = target: Alpha-2C adrenergic receptor (Homo sapiens) (UniProt P18825); test: compounds altering alpha2C-coupled GIRK flux – cell-based, HEK293 alpha2C/GIRK1/2, thallium flux, primary screen (AID 624;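 active = fluorescence slope after compound addition differing from the mean of all screened samples at 99.7% confidence, in either direction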;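 note: slope of fluorescence ratio to pre-addition baseline per second over 15 to 24 s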); details: thallium flux BTC fluorescence, at 10 µM, actives lie on both sides
# [7] = blockers of RIG-like receptor reporter activation – cell-based, Sendai virus stimulus, luciferase, 10K MLSCN set, TLR/RLR signaling modifier project, primary screen (AID 602276); details: HEK293 RL24 IRF3 luciferase reporter, at 10 µM, stronger effect = higher value;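 note: firefly luciferase from ISG56 promoter only with Renilla not read in this screen; 0% = Sendai virus plus DMSO and 100% = medium plus DMSO without virus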
# [8] = TLR3 IRF3 reporter activation blockers – cell-based, poly I:C stimulus, luciferase, 10K MLSCN set, primary screen (AID 602277;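 active = inhibition of the reporter signal at or above 50%; inactive = inhibition below 50%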); details: HEK293-TLR3 RL24 IRF3 luciferase reporter, at 10 µM, stronger effect = higher value
# Chain of Voltage-gated potassium channel subunit beta-2 (Rattus norvegicus) (P62483 whole entry, looked up): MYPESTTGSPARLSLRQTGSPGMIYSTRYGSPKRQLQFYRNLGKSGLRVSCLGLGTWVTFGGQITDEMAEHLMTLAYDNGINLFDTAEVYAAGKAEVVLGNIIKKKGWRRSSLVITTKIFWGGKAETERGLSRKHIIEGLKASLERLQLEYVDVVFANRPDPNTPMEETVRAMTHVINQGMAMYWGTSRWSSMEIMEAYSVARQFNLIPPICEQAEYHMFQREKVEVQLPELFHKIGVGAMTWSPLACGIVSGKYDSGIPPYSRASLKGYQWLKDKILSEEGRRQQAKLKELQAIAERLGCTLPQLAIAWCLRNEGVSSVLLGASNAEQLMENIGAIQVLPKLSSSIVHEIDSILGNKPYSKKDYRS
# Chain of Alpha-2C adrenergic receptor (Homo sapiens) (P18825 whole entry, looked up): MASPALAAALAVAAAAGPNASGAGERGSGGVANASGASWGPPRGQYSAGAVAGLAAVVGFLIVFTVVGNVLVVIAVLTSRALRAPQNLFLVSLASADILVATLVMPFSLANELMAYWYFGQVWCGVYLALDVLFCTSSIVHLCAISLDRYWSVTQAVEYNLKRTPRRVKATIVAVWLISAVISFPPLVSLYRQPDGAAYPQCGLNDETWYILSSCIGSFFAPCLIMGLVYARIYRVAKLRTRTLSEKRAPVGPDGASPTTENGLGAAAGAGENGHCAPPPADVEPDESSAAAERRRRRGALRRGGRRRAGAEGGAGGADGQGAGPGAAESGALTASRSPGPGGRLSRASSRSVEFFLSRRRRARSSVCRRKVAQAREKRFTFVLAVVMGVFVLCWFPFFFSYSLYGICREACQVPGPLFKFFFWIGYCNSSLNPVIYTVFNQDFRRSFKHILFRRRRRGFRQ
SMILES,cell count [1],inhibition [1],inhibition of aggregation [2],nuclei count [2] [%],inhibition [3],nuclei count [3] [%],fluorescence slope [4],NADPH fluorescence slope [5],slope [6],inhibition [7],inhibition [8]
COCCOC(=O)c1c(C)oc2ccc(NS(=O)(=O)c3ccc(F)cc3)cc12,381,2.5% (inactive),4.7% (inactive),123,30.2% (inactive),93,-0.613 (inactive),2.2e-06 (inactive),0.00626 (inactive),14.6% (inactive),25.3% (inactive)
c1ccc(CCn2nnnc2CN2CCN(C3CCCC3)CC2)cc1,290,-15.4% (inactive),-9.3% (inactive),112,-40.7% (inactive),118,-0.604 (inactive),-4.3e-05 (inactive),0.0058 (inactive),-0.279% (inactive),20.4% (inactive)
O=C(c1ccc(Br)o1)N(c1ccc(Br)cc1)C1C=CS(=O)(=O)C1 (centres undefined),553,-21.1% (inactive),4.2% (inactive),108,-74.4% (inactive),121,-0.377 (inactive),3.2e-05 (inactive),0.00592 (inactive),-8.65% (inactive),-3.46% (inactive)
O=C(OCC(=O)N1CCC(Cc2ccccc2)CC1)c1ccc[nH]c1=O,496,-25.6% (inactive),-14.9% (inactive),107,-41.6% (inactive),88.7,-0.341 (inactive),-9.5e-06 (inactive),0.00527 (inactive),3.7% (inactive),6.66% (inactive)
COC(=O)c1ccccc1NC1c2ccccc2C(=O)N1c1cccnc1 (centres undefined),725,-6.7% (inactive),-10.5% (inactive),100,-26.4% (inactive),112,-0.53 (inactive),-4.7e-05 (inactive),0.00566 (inactive),5.35% (inactive),16.8% (inactive)
COCc1[nH]nc2c1C(c1cc(OC)c(O)c(OC)c1)C(C#N)=C(N)O2 (centres undefined),397,-1.6% (inactive),-17% (inactive),115,-26.1% (inactive),117,-0.502 (inactive),-4.1e-05 (inactive),0.0049 (inactive),17.4% (inactive),21.1% (inactive)
O=C(CSc1nc(O)c(Cc2ccccc2)c(=O)[nH]1)Nc1ccccc1,366,5.3% (inactive),0.2% (inactive),95.2,5.2% (inactive),115,-0.44 (inactive),-3e-05 (inactive),0.00311 (inactive),3.29% (inactive),24.3% (inactive)
CC(=O)Nc1ccc(NS(=O)(=O)C(F)(F)F)cc1,417,2% (inactive),8% (inactive),104,-96% (inactive),127,-0.353 (inactive),-0.000109 (inactive),0.00651 (inactive),3.92% (inactive),21.1% (inactive)
CCOCCc1nnc(NC(=O)c2ccc(OC)c(OC)c2)s1,578,9.1% (inactive),-18.6% (inactive),97.6,-94.6% (inactive),154,-0.515 (inactive),-4.8e-05 (inactive),0.00549 (inactive),14.1% (inactive),20% (inactive)
O=C(NCc1cccs1)c1cc2c(s1)-c1ccccc1OC2,674,1.6% (inactive),-25.1% (inactive),98.2,-49.2% (inactive),108,-0.122 (inactive),-3.3e-06 (inactive),0.00728 (inactive),-42% (inactive),-187% (inactive)
Cc1cc(OCC(=O)N2CCCC2)cc(C)c1Cl,633,6.6% (inactive),3.4% (inactive),95,-128% (inactive),99.5,-0.601 (inactive),-7.6e-05 (inactive),0.00573 (inactive),4.42% (inactive),-0.933% (inactive)
C=CC(O)(C#CCN(CC)CC)c1ccccc1 (centres undefined),740,-36% (inactive),-18.5% (inactive),107,-53.6% (inactive),110,-0.596 (inactive),-5e-05 (inactive),0.0061 (inactive),4.67% (inactive),11.4% (inactive)
CC(=O)NCC(=O)N(Cc1ccco1)C1(C(=O)NC2CCCCC2)CCCCC1,571,5.7% (inactive),19.5% (inactive),132,-9.3% (inactive),128,-0.538 (inactive),-4.2e-05 (inactive),0.00597 (inactive),9.16% (inactive),19.2% (inactive)
O=C(NC(C(=O)c1ccccc1)N1CCOCC1)c1cccs1 (centres undefined),629,-14.3% (inactive),19.4% (inactive),72.3,-2.1% (inactive),101,-0.311 (inactive),-5.7e-05 (inactive),0.00609 (inactive),-18.2% (inactive),-23.5% (inactive)
Cc1ccc(C(=O)CC2(O)C(=O)N(C)c3ccc(Br)cc32)c(C)c1 (centres undefined),614,-5% (inactive),-6.2% (inactive),107,-23.2% (inactive),123,-0.457 (inactive),-5.1e-05 (inactive),0.0058 (inactive),15.6% (inactive),31.5% (inactive)
Cc1ccc(N2C(=O)c3ccccc3C2O)nc1 (centres undefined),627,0.8% (inactive),-27.7% (inactive),117,-15.9% (inactive),117,-0.587 (inactive),-2.2e-05 (inactive),0.00652 (inactive),48.3% (inactive),41.4% (inactive)
O=C(CSc1nnc2ccccn12)c1ccccc1,535,7.7% (inactive),2.2% (inactive),105,23.4% (inactive),70.9,-0.46 (inactive),4e-05 (inactive),0.00782 (inactive),-34.1% (inactive),-86.4% (inactive)
Cc1c(C(=O)OCC(C)C)[nH]c2c1C(=O)CC(c1ccco1)C2 (centres undefined),464,8.4% (inactive),-226% (inactive),4,-91.9% (inactive),96.5,-0.492 (inactive),-3.2e-07 (inactive),0.00635 (inactive),75.6% (active),76.5% (active)
COc1cc(-n2nc(C)c3c2OC(N)=C(C#N)C3c2ccccc2)c(Cl)c(Br)c1O (centres undefined),490,-1.6% (inactive),2.1% (inactive),71.4,-8.7% (inactive),108,-0.397 (inactive),-3.5e-05 (inactive),0.00309 (inactive),18.2% (inactive),14.7% (inactive)
